Measurements taken from PubChem BioAssay.

Columns and labels:
[1] = tested on: Human papillomavirus type 1a protein E7 (residues 44-93); experiment: small molecules binding HPV E7 44-93 – biochemical, small-molecule microarray, residues 44-93, 635 nm fluorescence, primary screen (AID 1108); conditions: fluorescence 635 nm, higher = more signal;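 note: E7 fragment applied at 1 µg/mL in TBST for 1 h at 4 C; score combines spot fluorescence with its signal to noise ratio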
[2] = hepatitis C replication reporter changes, two-sided – Huh7 cells, luciferase reporter, HCV replication inhibitor project, primary screen (AID 1109); conditions: Huh7 HCV replicon luciferase reporter, 48 h; higher = more signal;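 note: huh7 hepatoma cells harbouring a luciferase neomycin HCV replicon reporter; luciferase luminescence as measure of HCV replicon replication; test concentration not given here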
[3] = target: Left-right determination factor 2 (Homo sapiens) (UniProt O00292); experiment: small molecules binding LEFTY2 protein – biochemical, small-molecule microarray, 635 nm fluorescence scan, primary screen (AID 1110); conditions: higher = more signal
[4] = target: Calmodulin-1 (Homo sapiens) (UniProt P0DP23); experiment: small molecules binding calmodulin-1 with EGTA – biochemical, small-molecule microarray, Cy5-labelled CALM1, profiling panel (AID 1111); conditions: Cy5-CALM1 binding fluorescence, higher = more signal;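 note: labelled calmodulin applied in Tris saline Tween buffer holding calcium plus EGTA and DTT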
[5] = target: Calmodulin-1 (Homo sapiens) (UniProt P0DP23); experiment: small molecules binding Ca-loaded calmodulin-1 – biochemical, small-molecule microarray, Cy5-labelled CALM1, plus calcium, artefact control for SMM control-protein annotation, profiling panel (AID 1112); conditions: Cy5-CALM1 binding fluorescence, higher = more signal;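 note: score merges spot fluorescence with signal to noise from triplicate slides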
[6] = probe aWnt5a binding to arrayed compounds – biochemical, biotinylated probe, 635/667 nm fluorescence, primary screen (AID 1113); conditions: small-molecule microarray, higher = more signal;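 note: score merges 667 nm fluorescence intensity with signal-to-noise per printed feature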
[7] = probe aShh binding to arrayed compounds – biochemical, biotinylated probe, 635/667 nm fluorescence, primary screen (AID 1114); conditions: small-molecule microarray, higher = more signal;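 note: probe is biotin-labelled aShh protein from a stem cell growth factor screen; measures binding of labelled protein to compounds printed on the slide; score merges feature fluorescence at 667 nm with signal-to-noise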
[8] = probe aNog binding to arrayed compounds – biochemical, biotinylated probe, 635/667 nm fluorescence, primary screen (AID 1115); conditions: small-molecule microarray, higher = more signal;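 note: probe is biotinylated aNog protein used at 0.15 µg/mL for 1 h at 4 C; z-score combines 667 nm fluorescence of each spot with its signal to noise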
[9] = target: Torsin-1A-interacting protein 1 (Homo sapiens) (UniProt Q5JTV8); experiment: compound microarray binding of lysate hLAP1 – cell lysate, small-molecule microarray, COS7 lysate, 635/667 nm fluorescence, primary screen (AID 1116); conditions: 635 nm fluorescence, higher = more signal
[10] = target: Alpha-bungarotoxin (Bungarus multicinctus) (UniProt P60615); experiment: compounds binding labelled alpha-BTX control protein – biochemical, small-molecule microarray, Alexa647 label, 635/667 nm fluorescence, artefact control for SMM control protein annotation, profiling panel (AID 1117); conditions: alpha-BTX-A647 binding fluorescence, higher = more signal
Alpha-bungarotoxin (Bungarus multicinctus), sequence (P60615 whole entry, looked up): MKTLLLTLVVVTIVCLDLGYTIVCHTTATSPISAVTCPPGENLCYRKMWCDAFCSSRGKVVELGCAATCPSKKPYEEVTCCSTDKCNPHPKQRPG

Left-right determination factor 2 (Homo sapiens), sequence (O00292 whole entry, looked up): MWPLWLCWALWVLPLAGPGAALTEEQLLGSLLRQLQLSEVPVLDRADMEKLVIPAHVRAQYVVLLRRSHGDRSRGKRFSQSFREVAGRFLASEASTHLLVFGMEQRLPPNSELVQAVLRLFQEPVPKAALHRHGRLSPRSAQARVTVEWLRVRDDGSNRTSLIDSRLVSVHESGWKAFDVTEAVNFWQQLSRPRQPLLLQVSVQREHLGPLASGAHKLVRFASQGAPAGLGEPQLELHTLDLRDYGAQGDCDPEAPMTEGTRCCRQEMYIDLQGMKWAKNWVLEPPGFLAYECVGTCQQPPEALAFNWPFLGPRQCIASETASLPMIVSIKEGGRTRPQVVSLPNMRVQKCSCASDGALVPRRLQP
Torsin-1A-interacting protein 1 (Homo sapiens), sequence (Q5JTV8 whole entry, looked up): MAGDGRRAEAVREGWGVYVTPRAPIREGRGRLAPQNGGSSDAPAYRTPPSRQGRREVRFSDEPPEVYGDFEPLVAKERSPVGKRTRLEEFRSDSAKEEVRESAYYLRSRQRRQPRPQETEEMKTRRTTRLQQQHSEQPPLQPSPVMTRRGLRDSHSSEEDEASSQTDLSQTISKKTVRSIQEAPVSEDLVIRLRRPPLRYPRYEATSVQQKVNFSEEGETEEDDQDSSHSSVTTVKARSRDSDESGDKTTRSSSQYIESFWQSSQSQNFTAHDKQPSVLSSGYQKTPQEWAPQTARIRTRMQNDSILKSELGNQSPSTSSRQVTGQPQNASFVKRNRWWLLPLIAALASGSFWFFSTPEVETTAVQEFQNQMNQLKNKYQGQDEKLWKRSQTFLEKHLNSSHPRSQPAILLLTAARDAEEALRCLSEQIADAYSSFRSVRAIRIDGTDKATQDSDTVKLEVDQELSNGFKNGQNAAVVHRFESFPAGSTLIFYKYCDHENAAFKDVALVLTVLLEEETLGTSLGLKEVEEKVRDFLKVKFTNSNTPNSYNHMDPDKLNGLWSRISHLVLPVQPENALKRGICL

| Structure (SMILES) | composite z-score [1] | z-score [2] | composite z-score [3] | composite z-score [4] | composite z-score [5] | composite z-score [6] | composite z-score [7] | composite z-score [8] | composite z-score [9] | composite z-score [10] |
| --- | --- | --- | --- | --- | --- | --- | --- | --- | --- | --- |
| CC(C)(C)N1C(=O)[C@H]2[C@H]3[C@H](O)[C@H](O)CC(=NOCc4ccccc4)[C@@H]3CC[C@H]2C1=O | 0.093 | 0.656 | 1.08 | -0.266 | -0.717 | -0.0194 | -0.0146 | -0.352 | 0.593 | 1.19 |
| CCc1cc2c(nc1CC)CCN(CCC(C)=NOC[C@@H](O)COCc1ccco1)C2 | -1.51 | -1.59 | 1.48 | -0.729 | -1.77 | 0.0663 | 0.547 | -0.0965 | 1.11 | 0.64 |
| O=C1C[C@]2(c3ccc([N+](=O)[O-])cc3)C(=O)N(CCN3CCOCC3)c3cc(CO)ccc3[C@H]2N1CC12CC3CC(CC(C3)C1)C2 | -0.119 | -0.544 | -1.1 | 0.846 | 0.305 | -0.0455 | -0.0626 | -0.345 | 0.15 | 1.15 |
| O=C1[C@H]2[C@H]3[C@H](O)[C@H](O)CC(=NOC[C@@H](O)COCc4ccco4)[C@H]3CC[C@H]2C(=O)N1c1cccc(Oc2ccccc2)c1 | -0.496 | 0.126 | -1.1 | -0.876 | -0.344 | -0.0792 | -0.138 | -0.0671 | 0.103 | -0.572 |
| COc1ccc(O[C@H]2C=C[C@@H](c3ccccc3)O[C@@H]2COC(=O)CCC(C)=NOC[C@@H](C)[C@H](OCc2ccccc2)C(C)C)cc1 | -2.09 | -0.667 | -0.306 | -1.65 | -0.741 | -0.0748 | -0.283 | -0.233 | -0.956 | -1.04 |
| CN(C)CCCNC(=O)[C@@H]1c2ccccc2C(=O)N(Cc2cc(F)cc(C(F)(F)F)c2)[C@H]1c1ccc(CO)cc1 | 0.7 | -0.734 | 0.643 | 0.509 | 0.0028 | -0.103 | -0.0904 | 1.39 | 0.886 | -0.0234 |
| Cn1cccc1C(O)C1C=CC2C(=O)NC(=O)C2N1Nc1ccccn1 (stereo not given) | -1.15 | -0.803 | -0.136 | -0.0487 | -0.472 | -0.0512 | 0.0723 | -0.0446 | -0.0327 | -0.086 |
| Cc1cc2c(nc1C)CCCN2CC(C)ON=C1[C@H]2CCn3c(=O)n(-c4ccccc4)c(=O)n3[C@H]2[C@H](O)[C@@H]2O[C@H]12 (stereo not given in full) | 0.862 | -3.29 | 0.377 | -0.135 | -0.458 | -0.0077 | 0.767 | 0.066 | 0.184 | 0.515 |
| CN(C)C(=O)[C@@]1(Cc2ccccc2)N=C(c2ccc(OCCCO)cc2)O[C@H]1c1ccccc1CN=[N+]=[N-] | 1.1 | -2.14 | -0.068 | 2.47 | 1.26 | 0.313 | 0.64 | -0.18 | 2.95 | 2.62 |
| COCCOC(=O)N1C(=O)[C@@]2(c3cc(C#CC4(O)CCCCCC4)ccc31)[C@H](c1ccc(OCCO)cc1)N1[C@H](c3ccccc3)[C@H](c3ccccc3)OC(=O)[C@H]1[C@@H]2C(=O)NC[C@H](O)c1ccccc1 | 1.44 | -2.32 | 0.358 | 1.28 | 0.311 | 0.0079 | -0.0289 | 0.385 | 1.26 | 2.17 |
| COc1cccc([C@@H]2Oc3ccc(Br)cc3C(=O)[C@H]2O)c1 | 0.0288 | 3.55 | 0.171 | 0.042 | -0.246 | -0.124 | -0.243 | -0.257 | 0.43 | 0.599 |
| C=C(/C(=C/C[C@H](OC(C)=O)c1ccc(OCCO)cc1)c1cnc2ccccc2c1)C(C)C | 1.41 | -1.38 | 1.06 | 0.295 | -0.184 | 0.117 | -0.0917 | -0.243 | 0.782 | 0.911 |
| COc1ccc(-c2nc3c(c4c2C[C@H](C)OC4)CN(CCC(C)C)CC3)cc1 | 1.35 | -0.257 | 0.6 | 0.518 | 0.038 | -0.0239 | 0.123 | -0.131 | 0.269 | 0.615 |
| CC(=O)OC[C@H]1O[C@H](CCON=C(C)CCN2CCc3nc(-c4ccccc4)c(-c4ccccc4)cc3C2)C=C[C@@H]1OC(C)=O | 1.26 | -1.58 | 0.0439 | -0.205 | -0.174 | -0.0748 | -0.0425 | -0.273 | 0.624 | 1.57 |
| CS(=O)(=O)CCOC(=O)C1=CC(CCCO)=CC(c2cccs2)N(Cc2cccc(OC(F)(F)F)c2)C=C1C(=O)OCCS(C)(=O)=O (stereo not given) | 0.729 | -2.77 | -0.224 | 2.31 | 1.36 | 0.055 | 0.261 | -0.0554 | 1.88 | 1.6 |
| C=CC[C@@H]1C=C[C@H](ON=C2c3cc(OC)ccc3O[C@H](c3cccc(OC)c3)[C@H]2O)[C@@H](CO)O1 | -0.208 | -0.892 | 0.194 | -0.569 | -0.319 | -0.175 | -0.288 | 0.151 | -0.103 | 1.42 |
| O=C1[C@H]2[C@H]3[C@H](O)[C@H](O)CC(=NOCc4ccccc4)[C@H]3CC[C@H]2C(=O)N1C[C@@H]1CCCO1 | 0.536 | 0.188 | 0.873 | 0.0951 | -0.223 | -0.0685 | -0.138 | 0.0715 | 0.278 | 0.0902 |
| O=C1c2ccccc2[C@@]2(Cc3ccccc3N(C3CC3)C2=O)[C@H](c2ccc(CO)cc2)N1Cc1ccccc1C(F)(F)F | 0.223 | -2.39 | -1.18 | -0.48 | -0.382 | -0.154 | 0.0545 | -0.23 | 0.188 | -1.37 |
